Compounds without any hit were thinned out: in the full panel of roughly 83,000, 20% have a hit.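 The endpoint reported here, percent growth, reads 100 for growth as untreated, 0 for no net growth and -100 for all cells dead.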 The source made the active and inactive calls. How the source made its calls: active means growth percent below 10; inactive means the rest.
Key:
Assay in all cases: NCI-60 one-dose screen, 48 h (100 = growth as untreated, 0 = no growth, -100 = all killed)
Conditions in all cases: 10 µM unless noted
NCI-H23 lung = tested on: NCI-H23 lung
NCI-H226 lung = tested on: NCI-H226 lung
NCI-H322M lung = tested on: NCI-H322M lung
HOP-62 NSCLC = tested on: HOP-62 NSCLC
NCI-H460 lung = tested on: NCI-H460 lung
HOP-92 NSCLC = tested on: HOP-92 NSCLC
NCI-H522 lung = tested on: NCI-H522 lung
A549/ATCC NSCLC = tested on: A549/ATCC NSCLC
786-0 renal = tested on: 786-0 renal
COLO 205 colon = tested on: COLO 205 colon

| SMILES | growth (NCI-H23 lung) | growth (NCI-H226 lung) | growth (NCI-H322M lung) | growth (HOP-62 NSCLC) | growth (NCI-H460 lung) | growth (HOP-92 NSCLC) | growth (NCI-H522 lung) | growth (A549/ATCC NSCLC) | growth (786-0 renal) | growth (COLO 205 colon) |
| --- | --- | --- | --- | --- | --- | --- | --- | --- | --- | --- |
| CC[C@H](C)[C@H](NC(=O)[C@H]1CCCCN1C)C(=O)N(C)[C@H](C[C@@H](OC(C)=O)c1nc(C(=O)NC23C4C5C2C2C3C4C52C(=O)OC)cs1)C(C)C (stereo not given in full) | 18.6% (inactive) | 14.3% (inactive) | 48.3% (inactive) | 21.5% (inactive) | 12.6% (inactive) | -1.14% (active) | -16.1% (active) | 7.26% (active) | 13.7% (inactive) | -42.8% (active) |
| CCCCCCCCCCCCCCCCCC1OCC(COC(=O)O[C@@H](C(=O)O[C@H]2C[C@@]3(O)[C@@H](OC(=O)c4ccccc4)[C@@H]4[C@]5(OC(C)=O)CO[C@@H]5C[C@H](O)[C@@]4(C)C(=O)[C@H](OC(C)=O)C(=C2C)C3(C)C)[C@@H](NC(=O)c2ccccc2)c2ccccc2)O1 (stereo not given in full) | 40.3% (inactive) | 53.4% (inactive) | 58.8% (inactive) | 60.5% (inactive) | 18.2% (inactive) | 94.8% (inactive) | 48.6% (inactive) | 53.2% (inactive) | 80.9% (inactive) | 24.7% (inactive) |
| N#CC(C#N)=Cc1cccc(F)c1 | 102% (inactive) | 103% (inactive) | 104% (inactive) | 95.2% (inactive) | 105% (inactive) | 130% (inactive) | 99.4% (inactive) | 100% (inactive) | 103% (inactive) | 115% (inactive) |
| CN1[C@@H](CC(=O)c2ccccc2)CCC[C@H]1CC(=O)c1ccccc1 | 97.2% (inactive) | 96.7% (inactive) | 110% (inactive) | 110% (inactive) | 115% (inactive) | 111% (inactive) | 86.9% (inactive) | 93.8% (inactive) | 108% (inactive) | 114% (inactive) |
| C[C@@]12CCCc3coc(c31)C(=O)c1cc3c(cc12)C(=O)C1=C(NCCS1(=O)=O)C3=O | -36.4% (active) | 7.87% (active) | -6.28% (active) | -9.65% (active) | 0.0882% (active) | -30.6% (active) | -55.6% (active) | -10.7% (active) | 6.38% (active) | -78.1% (active) |
| C=C[Se]CC(=O)/C=C/c1ccccc1 | 70.1% (inactive) | 98% (inactive) | 6% (active) | 13% (inactive) | 12.8% (inactive) | 104% (inactive) | 89.2% (inactive) | 32.3% (inactive) | 102% (inactive) | 109% (inactive) |
| COc1ccn(C)c(=O)c1C#N | 105% (inactive) | 91.6% (inactive) | 92.3% (inactive) | 83.5% (inactive) | 108% (inactive) | 116% (inactive) | 66.5% (inactive) | 83.7% (inactive) | 104% (inactive) | 95.9% (inactive) |
| CNC(=O)Oc1ccc(Cl)cc1SSc1cc(Cl)ccc1OC(=O)NC | 65.4% (inactive) | 102% (inactive) | 103% (inactive) | 95.2% (inactive) | 60.1% (inactive) | 42.7% (inactive) | 51.2% (inactive) | 103% (inactive) | 110% (inactive) | 110% (inactive) |
| CCN1C(=O)CC(=O)N(CC)C1=S | 82% (inactive) | 103% (inactive) | 102% (inactive) | 172% (inactive) | 107% (inactive) | 92.1% (inactive) | 84.1% (inactive) | 109% (inactive) | 97.6% (inactive) | 115% (inactive) |
| CC[C@H](C)[C@H](NC(=O)[C@H]1CCCCN1C)C(=O)N(C)[C@H](CCc1nc(C(=O)N[C@@H](Cc2ccccc2)C[C@H](C)C(=O)O)cs1)C(C)C | 29.9% (inactive) | 31% (inactive) | 49.9% (inactive) | 12.6% (inactive) | 8.77% (active) | 30.3% (inactive) | -6.97% (active) | 22.4% (inactive) | 31.8% (inactive) | -37.9% (active) |
